The values that follow come from PubChem BioAssay (Tox21).

The nature of test [1]: qHTS assay to identify small molecule antagonists of the sonic hedgehog signaling (Shh) pathway (AID 1259369; calls by dose curve; further: nearly all actives have a fitted effect of over 45% in size; further: potency means the concentration at half of the fitted maximal effect). The method, boiled down:
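NIH/3T3-derived 3T3Gli1-Luc cells with stably integrated Gli1-Luc reporter were preincubated 4hr at 37 C, then given compounds in DMSO plus Shh conditioned medium and incubated 24hr. Firefly luciferase luminescence read after 30min reagent at room temperature.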
(Quantitative high-throughput screening tests each substance at several concentrations.)

For test [2], the target named is Estrogen receptor beta (Homo sapiens) (UniProt Q92731). Nature of the test: qHTS assay to identify small molecule agonists of the estrogen receptor beta (ER-beta) signaling pathway (AID 1259377; active means well fitted activation curve with a large enough effect in the signal ratio in the repeat runs, not every such curve was filed as active; the % refers to the signal ratio). Put shortly:
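In HEK293T cells bearing a UAS-beta-lactamase reporter under ER-beta control, DMSO-delivered compounds were incubated for 16 hr at 37C. Activity was detected as fluorescence 2 hours after LiveBLAzer B/G FRET substrate addition.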

The target is the same in test [3]. Nature of the test: qHTS assay to identify small molecule antagonists of the estrogen receptor beta (ER-beta) signaling pathway (AID 1259378; active means well fitted inhibition curve with a large enough effect in the signal ratio in the repeat runs, not every such curve was filed as active; the % refers to the signal ratio). The method, boiled down:
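Antagonist mode: compounds added to beta-lactamase reporter HEK293T ER-beta-UAS cells stimulated with E2 (1nM final), 16 hr at 37C. LiveBLAzer B/G FRET substrate, 2 hours room temperature, fluorescence read-out.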

The nature of test [4]: qHTS assay to identify small molecule agonists of the androgen receptor (AR) signaling pathway in the presence of an antagonist - cell viability counter screen (AID 1259379). Further: series mostly up to about 92 µM; nearly all actives have a fitted effect of over 25% in size. Put shortly:
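MDA-kb2 human breast carcinoma cells (stable MMTV-luciferase, AR/GR responsive) were seeded 3,000 cells/well, pre-incubated 5 hr at 37C without CO2, then given 3.0uM nilutamide and compounds at 15 concentrations for 16 hr. Viability was read by CellTiter-Fluor fluorescence.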

Test [5] can be described thus: qHTS assay to identify small molecule agonists of the estrogen receptor beta (ER-beta) signaling pathway - cell viability counter screen (AID 1259380). Further: nearly all actives have a fitted effect of over 30% in size. The method, boiled down: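 ER-beta-UAS-bla HEK293T cells in medium with 2% charcoal-stripped FBS were preincubated 6 hr at 37C, dosed with compound in DMSO for 16 hr, then after the bla read, CellTiter-Glo was added for 30 min at room temperature; luminescence recorded.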

Test [6] is described as follows: qHTS assay to identify small molecule antagonists of the estrogen receptor beta (ER-beta) signaling pathway - cell viability counter screen (AID 1259382).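 Further: HEK293T cells carrying ER-beta-UAS-bla reporter stimulated with estradiol; series mostly up to about 92 µM; nearly all actives have a fitted effect of over 55% in size.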 Put shortly: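 ER-beta-UAS-bla HEK293T cells (2,000/well, 2% charcoal-stripped FBS) were pre-incubated 6 hr at 37C, then given compound plus 1nM final 17-beta-estradiol for 16 hr. Viability was read in the same wells by CellTiter-Glo luminescence after 30 min at room temperature.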

Test [7] can be described thus: qHTS assay to identify small molecule agonists or antagonists of the thyroid stimulating hormone receptor (TSHR) signaling pathway - wild type cell line counter screen (AID 1259384; calls by dose curve). The method, boiled down: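 Counter screen in untransfected Hek293: compounds (15-point titration, triplicate) plus phosphodiesterase inhibitor Ro20-1724 added after 18 h plating; 30 min RT. Intracellular cAMP via competitive d2/cryptate immunoassay, 1 h incubation.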

Test [8] deals with Thyrotropin receptor (Homo sapiens) (UniProt P16473). In words: qHTS assay to identify small molecule antagonists of the thyroid stimulating hormone receptor (TSHR) signaling pathway (AID 1259385; calls by dose curve; further: nearly all actives have a fitted effect of over 20% in size). Put shortly:
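Antagonist mode: compound-treated TSHR-expressing HEK293 cells were stimulated with 1.5 ng/mL TSH (final) in presence of Ro20-1724 for 30 min at RT. HTRF cAMP detection after 1 h; each compound tested at 15 concentrations, triplicate.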

Test [9] in a line: qHTS assay to identify small molecule agonists of the estrogen receptor alpha (ER-alpha) signaling pathway in the presence of an antagonist - cell viability counter screen (AID 1259386).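 Further: series mostly up to about 92 µM; cells exposed to compounds for 22 h at 37 °C before the viability read; nearly all actives have a fitted effect of over 30% in size.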 Put shortly: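 VM7Luc4E2 cells (endogenous full-length ER-alpha, 4×ERE-luciferase) were held 5 days in phenol red-free medium with 10% charcoal-stripped FBS, plated, then given 10.0nM ICI-182,780 and compounds at 15 concentrations for 22hr at 37C; viability read by CellTiter-Fluor fluorescence.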

Test [10] has as its target Progesterone receptor (Homo sapiens) (UniProt P06401). Nature of the test: qHTS assay to identify small molecule agonists of the progesterone receptor (PR) signaling pathway (AID 1346784; calls by dose curve; further: nearly all actives have a fitted effect of over 30% in size). Put shortly: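 Using charcoal-stripped serum (2%) to limit endogenous steroids, PR-UAS-bla HEK 293T cells received compounds for 16 hr at 37C after 6 hr plating; beta-lactamase FRET fluorescence was recorded following 2 hr substrate loading at room temperature.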

The target is the same in test [11]. In words: qHTS assay to identify small molecule antagonists of the progesterone receptor (PR) signaling pathway (AID 1346795; active means well fitted inhibition curve with a large enough effect in the signal ratio in the repeat runs, not every such curve was filed as active; the % refers to the signal ratio). Put shortly:
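Inhibition of R5020-induced (1 nM final) beta-lactamase reporter signal in PR-UAS-bla HEK293T cells was scored by FRET fluorescence after overnight (16 hr) compound treatment.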

Test [12] in a line: qHTS assay to identify small molecule antagonists of the progesterone receptor (PR) signaling pathway - cell viability counter screen (AID 1346798). Further: series mostly up to about 92 µM; nearly all actives have a fitted effect of over 50% in size. Put shortly: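 ATP content as viability readout: CellTiter-Glo luminescence, 30 min room temperature, in PR-UAS-bla HEK293T cells after 16 hr compound/R5020 treatment at 37C and 5% CO2.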
A short description of test [13]: qHTS assay to identify small molecule agonists of the progesterone receptor (PR) signaling pathway - cell viability counter screen (AID 1346799; calls by dose curve; further: nearly all actives have a fitted effect of over 45% in size). Put shortly:
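Cytotoxicity in PR-bla HEK293T cells: 16 h compound, 37C; CellTiter-Glo added post-FRET read; luminescence after 30 min RT.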

Test [14] is described as follows: qHTS assay to identify small molecule antagonists of the TGF-beta/Smad signaling pathway - cell viability counter screen (AID 1346824). Further: nearly all actives have a fitted effect of over 50% in size. Put shortly: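 Cytotoxicity counter-screen run in the same wells as the beta-lactamase Smad reporter read: CellTiter-Glo luminescence after 30 min at room temperature. HEK 293T SBE-bla cells had 5 hr compound exposure at 37 C with TGF-beta1 (0.25 ng/mL stock).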

Test [15] in a line: qHTS assay to identify small molecule agonists of the TGF-beta/Smad signaling pathway - cell viability counter screen (AID 1346829). Further: top concentration of the series differs between compounds; nearly all actives have a fitted effect of over 45% in size. Put shortly:
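Tox21 qHTS format: SBE-bla HEK 293T cells treated with DMSO-dissolved compounds for 5 hr; CellTiter-Glo luminescence after 30 min at room temperature.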

Test [16] in a line: qHTS assay to identify small molecule agonists of the TGF-beta/Smad signaling pathway (AID 1346859; active means well fitted activation curve with a large enough effect in the signal ratio in the repeat runs, not every such curve was filed as active; the % refers to the signal ratio; further: series mostly up to about 77 µM). Put shortly: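 Stable Smad binding element-beta-lactamase HEK 293T cells; 5 hr compound exposure at 37 C under 5% CO2; 2 hr room-temperature substrate step; fluorescence excited at 405 nm, collected at 460 nm and 530 nm.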
The target of test [17] is Thyrotropin-releasing hormone receptor (Homo sapiens) (UniProt P34981). In words: qHTS assay to identify small molecule antagonists of the thyrotropin-releasing hormone receptor (TRHR) signaling pathway (AID 1346877; active means well fitted inhibition curve with a large enough effect in the repeat runs, not every such curve was filed as active; further: series mostly up to about 51 µM). The method, boiled down: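 TRHR-expressing HEK293 cells were seeded, cultured 18 h at 37 °C, then loaded with calcium dye for 2 h. Compounds were pre-incubated 5 min at room temperature before 1 nM TRH (final) was added, and kinetic fluorescence was recorded for 3 min.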

Test [18] has the same target. Nature of the test: qHTS assay to identify small molecule agonists of the thyrotropin-releasing hormone receptor (TRHR) signaling pathway (AID 1346891; calls by dose curve; further: potency means the concentration at half of the fitted maximal effect; on activation: series mostly up to about 58 µM). Put shortly:
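In 1536-format, 1500 TRHR-Hek293 cells per well grew 18 h, took up calcium dye for 2 h at 37 °C, received compound, and were read kinetically; 15-point titrations, triplicates.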

Test [19] has as its target Estrogen receptor (Homo sapiens) (UniProt P03372). In words: qHTS assay to identify small molecule agonists of the estrogen receptor alpha (ER-alpha) signaling pathway in the presence of an antagonist (AID 1259383; calls by dose curve; further: top concentration of the series differs between compounds; nearly all actives have a fitted effect of over 15% in size). The method, boiled down:
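VM7Luc4E2 cells (endogenous full-length ER-alpha, 4×ERE-luciferase) were precultured 5 days in phenol red-free medium with 10% charcoal-stripped FBS, given 10.0nM ICI-182,780 (final), then treated with compounds at 15 concentrations for 22hr at 37C; luminescence read with ONE-Glo.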

Test [20] concerns the target Androgen receptor (Homo sapiens) (UniProt P10275). In words: qHTS assay to identify small molecule agonists of the androgen receptor (AR) signaling pathway in the presence of an antagonist (AID 1259381; calls by dose curve; further: nearly all actives have a fitted effect of over 15% in size). Put shortly: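 MDA-kb2 human breast carcinoma cells carrying an MMTV-luciferase reporter (AR- and GR-responsive) were treated with compounds at 15 concentrations plus 3.0uM final nilutamide for 16hr at 37C without CO2; luminescence was read after ONE-Glo addition.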

Values without a mark were called inactive. Results filed as inconclusive are left out. Activity calls are given as the source filed them. Unless noted, the call rests on the fitted dose curve; in most records, active means well fitted curve in the direction sought with a large enough effect in the repeat runs; inconclusive means weak or mixed curves; inactive means no such curve, though single readings can be large; an effect the other way counts as inactive or inconclusive.

Chain of Estrogen receptor (Homo sapiens) (P03372 whole entry, looked up): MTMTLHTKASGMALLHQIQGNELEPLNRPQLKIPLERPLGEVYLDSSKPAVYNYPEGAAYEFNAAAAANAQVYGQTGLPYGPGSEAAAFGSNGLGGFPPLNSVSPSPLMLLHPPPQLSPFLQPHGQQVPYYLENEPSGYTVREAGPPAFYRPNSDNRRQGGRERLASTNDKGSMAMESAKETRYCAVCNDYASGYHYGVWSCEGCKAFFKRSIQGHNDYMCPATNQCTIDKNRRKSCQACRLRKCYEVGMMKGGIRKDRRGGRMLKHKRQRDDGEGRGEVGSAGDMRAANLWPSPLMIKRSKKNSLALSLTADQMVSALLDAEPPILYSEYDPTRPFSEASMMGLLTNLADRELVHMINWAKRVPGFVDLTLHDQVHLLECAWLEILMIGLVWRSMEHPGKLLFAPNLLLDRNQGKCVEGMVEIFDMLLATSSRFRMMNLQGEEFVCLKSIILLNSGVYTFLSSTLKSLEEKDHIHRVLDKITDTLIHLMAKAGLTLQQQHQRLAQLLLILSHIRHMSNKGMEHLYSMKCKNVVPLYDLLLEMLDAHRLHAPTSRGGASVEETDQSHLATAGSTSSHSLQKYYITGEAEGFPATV
Chain of Thyrotropin-releasing hormone receptor (Homo sapiens) (P34981 whole entry, looked up): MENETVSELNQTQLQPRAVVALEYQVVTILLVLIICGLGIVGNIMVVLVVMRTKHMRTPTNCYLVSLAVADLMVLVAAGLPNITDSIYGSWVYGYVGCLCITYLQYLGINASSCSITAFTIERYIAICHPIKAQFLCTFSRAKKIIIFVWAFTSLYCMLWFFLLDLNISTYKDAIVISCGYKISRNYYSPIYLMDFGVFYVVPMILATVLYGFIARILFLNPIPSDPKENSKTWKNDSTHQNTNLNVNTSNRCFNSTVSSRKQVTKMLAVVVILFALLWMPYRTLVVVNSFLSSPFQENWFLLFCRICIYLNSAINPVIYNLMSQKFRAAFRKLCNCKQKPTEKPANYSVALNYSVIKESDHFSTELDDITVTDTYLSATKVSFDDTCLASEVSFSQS
Chain of Progesterone receptor (Homo sapiens) (P06401 whole entry, looked up): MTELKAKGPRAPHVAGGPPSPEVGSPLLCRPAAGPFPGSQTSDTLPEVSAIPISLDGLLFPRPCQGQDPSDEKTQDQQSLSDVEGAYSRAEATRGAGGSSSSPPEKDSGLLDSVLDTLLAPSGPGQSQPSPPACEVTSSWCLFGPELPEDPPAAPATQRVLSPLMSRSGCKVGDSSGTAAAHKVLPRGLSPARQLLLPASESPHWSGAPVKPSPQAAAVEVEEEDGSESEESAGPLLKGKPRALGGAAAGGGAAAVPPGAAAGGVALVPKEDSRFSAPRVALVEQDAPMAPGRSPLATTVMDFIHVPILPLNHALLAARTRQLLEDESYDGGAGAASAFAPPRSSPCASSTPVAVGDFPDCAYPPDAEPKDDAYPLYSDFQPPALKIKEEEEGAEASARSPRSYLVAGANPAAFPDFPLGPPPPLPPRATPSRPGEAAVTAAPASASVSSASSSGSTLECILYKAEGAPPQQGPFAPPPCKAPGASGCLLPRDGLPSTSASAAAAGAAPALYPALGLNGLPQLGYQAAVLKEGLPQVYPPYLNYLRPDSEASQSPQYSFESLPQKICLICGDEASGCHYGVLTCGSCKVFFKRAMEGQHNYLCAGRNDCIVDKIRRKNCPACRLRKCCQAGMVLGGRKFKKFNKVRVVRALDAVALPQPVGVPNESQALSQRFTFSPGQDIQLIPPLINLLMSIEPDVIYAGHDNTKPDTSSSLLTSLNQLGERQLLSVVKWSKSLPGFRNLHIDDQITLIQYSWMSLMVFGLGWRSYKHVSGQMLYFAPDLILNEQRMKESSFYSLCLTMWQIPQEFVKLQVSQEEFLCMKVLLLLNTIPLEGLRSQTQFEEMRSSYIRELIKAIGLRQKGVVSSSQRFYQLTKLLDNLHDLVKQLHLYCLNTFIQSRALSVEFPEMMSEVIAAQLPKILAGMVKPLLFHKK
Chain of Estrogen receptor beta (Homo sapiens) (Q92731 whole entry, looked up): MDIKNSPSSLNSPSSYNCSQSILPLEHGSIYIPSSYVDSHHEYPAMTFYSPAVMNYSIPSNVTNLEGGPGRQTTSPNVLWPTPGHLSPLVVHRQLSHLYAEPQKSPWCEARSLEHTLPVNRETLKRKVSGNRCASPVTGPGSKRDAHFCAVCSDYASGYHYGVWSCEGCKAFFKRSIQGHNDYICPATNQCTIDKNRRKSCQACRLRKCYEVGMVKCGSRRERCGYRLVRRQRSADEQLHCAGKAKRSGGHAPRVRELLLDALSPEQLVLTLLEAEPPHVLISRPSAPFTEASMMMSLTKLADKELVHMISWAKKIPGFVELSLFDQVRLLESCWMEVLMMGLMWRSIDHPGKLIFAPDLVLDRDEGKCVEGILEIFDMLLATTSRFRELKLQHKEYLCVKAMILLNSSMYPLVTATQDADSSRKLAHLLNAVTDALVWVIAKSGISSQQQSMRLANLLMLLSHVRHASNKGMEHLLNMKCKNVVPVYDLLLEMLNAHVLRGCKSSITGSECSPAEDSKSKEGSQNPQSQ
Chain of Thyrotropin receptor (Homo sapiens) (P16473 whole entry, looked up): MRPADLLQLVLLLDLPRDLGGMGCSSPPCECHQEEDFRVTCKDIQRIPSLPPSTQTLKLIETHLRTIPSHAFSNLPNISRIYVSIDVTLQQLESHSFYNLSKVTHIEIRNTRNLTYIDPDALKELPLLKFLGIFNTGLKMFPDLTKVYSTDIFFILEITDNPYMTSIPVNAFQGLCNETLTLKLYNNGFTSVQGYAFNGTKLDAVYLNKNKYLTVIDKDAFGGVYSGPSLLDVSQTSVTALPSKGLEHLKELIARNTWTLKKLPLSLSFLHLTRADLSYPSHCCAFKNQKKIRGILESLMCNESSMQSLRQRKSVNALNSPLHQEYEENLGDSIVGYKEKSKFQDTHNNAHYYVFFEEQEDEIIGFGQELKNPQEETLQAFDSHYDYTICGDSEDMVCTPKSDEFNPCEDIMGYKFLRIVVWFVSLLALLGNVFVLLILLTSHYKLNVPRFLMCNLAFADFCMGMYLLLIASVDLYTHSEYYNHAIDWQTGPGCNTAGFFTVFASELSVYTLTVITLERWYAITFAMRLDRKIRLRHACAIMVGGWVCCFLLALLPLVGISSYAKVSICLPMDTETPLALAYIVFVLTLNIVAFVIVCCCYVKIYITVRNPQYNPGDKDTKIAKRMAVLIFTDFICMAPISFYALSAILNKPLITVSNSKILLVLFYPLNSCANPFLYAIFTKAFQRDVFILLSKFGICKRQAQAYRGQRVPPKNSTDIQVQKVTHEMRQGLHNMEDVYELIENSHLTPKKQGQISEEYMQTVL
Chain of Androgen receptor (Homo sapiens) (P10275 whole entry, looked up): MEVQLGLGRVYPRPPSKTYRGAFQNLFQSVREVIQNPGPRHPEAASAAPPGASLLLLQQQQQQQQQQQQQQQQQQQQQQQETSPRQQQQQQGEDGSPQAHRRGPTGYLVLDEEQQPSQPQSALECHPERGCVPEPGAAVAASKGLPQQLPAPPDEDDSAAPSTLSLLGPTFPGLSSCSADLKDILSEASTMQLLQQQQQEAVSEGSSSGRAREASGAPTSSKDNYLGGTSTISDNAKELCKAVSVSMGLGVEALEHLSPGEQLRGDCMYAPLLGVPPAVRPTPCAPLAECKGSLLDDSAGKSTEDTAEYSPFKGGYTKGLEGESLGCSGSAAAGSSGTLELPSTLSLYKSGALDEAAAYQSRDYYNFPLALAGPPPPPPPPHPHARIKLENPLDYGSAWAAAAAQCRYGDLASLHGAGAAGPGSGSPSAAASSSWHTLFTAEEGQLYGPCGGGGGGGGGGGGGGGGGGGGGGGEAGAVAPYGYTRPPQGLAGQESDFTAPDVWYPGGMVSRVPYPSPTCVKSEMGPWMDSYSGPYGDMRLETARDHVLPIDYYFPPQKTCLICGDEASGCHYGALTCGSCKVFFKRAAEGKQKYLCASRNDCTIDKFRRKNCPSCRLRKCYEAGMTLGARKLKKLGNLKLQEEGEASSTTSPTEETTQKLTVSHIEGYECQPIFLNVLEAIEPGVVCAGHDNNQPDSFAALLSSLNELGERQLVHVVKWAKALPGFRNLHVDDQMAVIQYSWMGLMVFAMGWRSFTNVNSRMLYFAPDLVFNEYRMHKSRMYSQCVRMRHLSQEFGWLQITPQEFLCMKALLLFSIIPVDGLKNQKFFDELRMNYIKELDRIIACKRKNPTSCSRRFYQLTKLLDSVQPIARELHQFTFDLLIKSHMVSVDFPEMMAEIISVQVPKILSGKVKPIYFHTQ

With `CCCCOCCOC(=O)CCCCCCCCC(=O)OCCOCCCC`, the Potency in test [1] is 30.6 µM (active). In addition, the Potency entry in test [2], in [3], in test [4], in test [5], in [9] and in [10] was “inactive” each time. Further, the Potency entry in test [11], in test [12], in test [13] and in [18] was “inactive” in each case. Also, the call in [6], in test [7], in [8], in test [14], in [15] and in test [16] was inactive. Besides, in [17], the compound was called inactive.

Turning to `CCOC(=O)c1ccccc1`, the Potency entry in test [1], in test [2], in test [3], in test [4], in test [5] and in test [9] was “inactive” throughout. Moreover, the Potency entry in test [10], in test [11], in [12], in test [13] and in test [18] was “inactive” each time. Also, the compound was classed as inactive in test [6], in test [19], in test [14], in test [16] and in [17].

In the case of `CCC(C)(CCCC(C)C)OC(C)=O` (stereo unspecified), the Potency entry in test [1], in [2], in [3], in test [4], in [9] and in [11] was “inactive” throughout. Also, the Potency result in test [12] and in [13] was “inactive” throughout. Further, the compound was called inactive in [6], in test [19], in test [7], in [8], in [14] and in test [15]. The outcome in test [16] was inactive.

In the case of `CN(C)CCCCCCN(C)C`, the Potency entry in test [1], in [2], in test [3], in test [4], in test [5] and in [9] was “inactive” throughout. The Potency entry in test [11], in test [12], in test [13] and in test [18] was “inactive” each time. In addition, the outcome in test [6], in test [8], in [14], in [15], in [16] and in test [17] was inactive.

Consider `Cc1ncc([C@@H](CCCCCCc2ccc3c(n2)NCCC3)CC(=O)O)cn1`, for which the Potency result in test [1], in test [2], in [3], in test [4], in [5] and in test [10] was “inactive” throughout. In addition, the Potency result in [12] and in test [18] was “inactive” each time. In addition, the outcome in [6], in test [19], in test [14] and in [16] was inactive.

Regarding `CCOc1ccccc1OCC`, the Potency entry in [1], in [2], in test [3], in test [4], in test [5] and in test [9] was “inactive” each time. For the same compound, the Potency entry in test [10], in test [11], in test [12] and in test [13] was “inactive” throughout. Also, the outcome in test [6], in [7], in test [8], in [14], in test [15] and in test [16] was inactive.

Regarding `COCCOC[C@H](CC1(C(=O)NC2CCC(C(=O)O)CC2)CCCC1)C(=O)Oc1ccc2c(c1)CCC2` (stereo partly specified), the Potency result in test [1], in test [2], in test [3], in test [5], in test [20] and in [11] was “inactive” throughout. The Potency entry in [12] and in test [13] was “inactive” each time. Further, the call in test [6], in test [19], in test [7], in test [8], in test [14] and in test [15] was inactive. Also, the compound was called inactive in test [16]. The Potency in [18] is 11 µM (active).

For `CCC(C)(CN(C)C)OC(=O)c1ccccc1` (stereo unspecified), the Potency result in test [1], in [2], in test [3], in test [4], in [5] and in [9] was “inactive” throughout. Moreover, the Potency result in test [10], in test [11], in test [12] and in test [13] was “inactive” in each case. The compound was classed as inactive in [6], in test [14], in test [15] and in test [16].

Regarding `CCOC(=O)C(=O)CCCCCCl`, the Potency entry in test [1], in test [2], in test [3], in test [5], in test [20] and in [9] was “inactive” each time. For the same compound, the Potency result in test [10], in test [11], in [12], in [13] and in [18] was “inactive” each time. For the same compound, the call in [6], in test [19], in [7], in test [8], in test [14] and in test [16] was inactive. Moreover, the result in test [17] was inactive.
